Compounds with a hit are over-represented: about 3.3% of the library has one in this group of screens.
AmpC inh no detg: qHTS Inhibitors of AmpC Beta-Lactamase (assay without detergent); P00811; AmpC nitrocefin hydrolysis, absorbance 480 nm, 0.0001% Triton; Potency, µM (highest dose often 57.1 µM), hits mostly inhibitors; 0.52% of 330,000 active; AID 485341, 2010; also: nearly all actives have a fitted effect of over 20% in size
Target sequence (P00811 whole entry, looked up): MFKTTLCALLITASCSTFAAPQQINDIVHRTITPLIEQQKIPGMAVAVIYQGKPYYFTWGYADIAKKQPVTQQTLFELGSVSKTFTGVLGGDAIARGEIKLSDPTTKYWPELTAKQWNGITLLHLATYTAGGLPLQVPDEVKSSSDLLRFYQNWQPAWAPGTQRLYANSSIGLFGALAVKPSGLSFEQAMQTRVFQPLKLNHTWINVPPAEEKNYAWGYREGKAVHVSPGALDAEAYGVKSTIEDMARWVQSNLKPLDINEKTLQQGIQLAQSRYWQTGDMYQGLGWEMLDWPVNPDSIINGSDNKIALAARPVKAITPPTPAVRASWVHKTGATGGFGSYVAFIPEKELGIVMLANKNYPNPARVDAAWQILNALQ
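20 mM phosphate pH 7.0 + 0.01% (detergent screen) or 0.0001% Triton X-100; 5.3 nM AmpC reagent; cpd preinc 15 min RT; nitrocefin (800 uM stock) to start; A480 q20 s × 4 min; Activity was normalised to no-enzyme and no-compound control wells.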
AmpC inh detg: qHTS Inhibitors of AmpC Beta-Lactamase (assay with detergent); AmpC hydrolysis of nitrocefin, absorbance 480 nm, 0.01% Triton; 0.041% of 370,000 active; P00811; AID 485294, 2010; Potency, µM (highest dose often 114 µM), usual class: inhibitors; also: nearly all actives have a fitted effect of over 25% in size
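20 mM phosphate pH 7.0 + 0.01% (detergent screen) or 0.0001% Triton X-100; 5.3 nM AmpC reagent; cpd preinc 15 min RT; nitrocefin (800 uM stock) to start; A480 q20 s × 4 min; Activity was normalised to no-enzyme and no-compound control wells.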
Sm TGR block: qHTS Assay for the Inhibitors of Schistosoma Mansoni Peroxiredoxins | Schistosoma mansoni thioredoxin glutathione reductase (TGR), Q962Y6 | purified TGR, DTNB reduction, TNB absorbance 405 nm | Potency, µM (highest dose often 114 µM), most hits filed as inhibitors | 3% of 360,000 active; also: nearly all actives have a fitted effect of over 60% in size
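First, TGR (20 nM dispensed) and NADPH were mixed with compound. Second, a 15 min room-temperature incubation followed. Third, further NADPH and then DTNB were added to start the reaction. Finally, TNB absorbance was monitored kinetically.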
A number is an active result; 0 = inactive; ? = inconclusive; - = no result shown; [ ] = another dose, or the depositor's remark. Calls follow the shape of the dose curve; as a rule, active = well fitted curve in the direction sought with a large enough effect; inconclusive = small, poorly fitted or top-dose-only effect, or another doubt; inactive = no such curve, though single readings can be large; an effect the other way counts as inactive or inconclusive.

SMILES	AmpC inh no detg	AmpC inh detg	Sm TGR block
O=C(O)CCc1ccc(-c2ccc(F)cc2)n1NC(=O)c1ccco1	0	0	40µM
Cc1cc(NC(=O)CSCC(=O)OCC(=O)c2cccc(Br)c2)no1	32µM	0	0
COc1ccc(C2=NO[C@@H]3C(=O)N(c4cccc(C)c4C)C(=O)[C@H]23)cc1OC	0	?	0
CCOc1ccc(C(O)c2nccn2Cc2ccccc2)cc1 (configuration not stated)	0	0	0
O=C1C=CC(=O)N1	0	?	0.891µM
O=C(O)CCc1ccc(-c2ccccc2)n1Cc1ccco1	0	0	32µM
Cc1cccc(N2C(=O)C(Cl)=C(Nc3c(C)n(C)n(-c4ccccc4)c3=O)C2=O)c1C	0	0	8.9µM
COc1ccc(-c2cn(-c3ccc(C)cc3C)c(=O)[nH]2)cc1OC	0	?	11µM
CC(=O)Nc1ccc(NC(=O)c2ccc(-c3ccc([N+](=O)[O-])cc3)o2)cc1	0	0	0
CCOc1ccc(N(CC(=O)NCc2ccco2)S(C)(=O)=O)cc1	0	0	50.1µM
Cc1c(NC(=O)CN2C(=O)C3C4C=CC(C4)C3C2=O)c(=O)n(-c2ccccc2)n1C (configuration not stated)	0	0	0
O=C(Cc1cccc(NC(=O)C2CCN(C(=O)C3CCC3)CC2)c1)Nc1cccc(C(=O)N2CCCC2)c1	0	0	0
O=C(O)c1cc(N/N=C/C=C/c2ccccc2[N+](=O)[O-])ccc1Cl	0	0	0
COc1ccc(C2C(C(=O)c3ccco3)=C(O)C(=O)N2CCc2ccccc2)cc1OC (configuration not stated)	0	0	0
Cc1ccc(N2CC(O)Cn3c2nc2c3c(=O)n(C)c(=O)n2C)cc1 (configuration not stated)	0	0	0
CS(=O)(=O)N(CC(=O)NCc1ccco1)c1ccccc1Cl	0	0	39.8µM
CCn1ccnc1C(O)c1ccc(N(C)C)cc1 (configuration not stated)	0	0	10µM
COc1ccc(NC(=O)CSc2nc(O)c(C/C=C/c3ccccc3)c(=O)[nH]2)cc1	-	0	0
CC1(C)CC2CC(C)(CN2S(=O)(=O)c2cccc(C(=O)OCC(=O)NC(N)=O)c2)C1 (configuration not stated)	0	0	15.8µM
Cc1cc(NC(=O)CSCC(=O)OCC(=O)Nc2ccc(OC(F)F)cc2)no1	0	0	0
O=C(C1=C[C@H](c2ccc3c(c2)OCO3)C[C@H](OCCCCO)O1)N1CCN(Cc2ccc3c(c2)OCO3)CC1	0	0	0
Cc1c(NC(=O)CN2C(=O)NC(CCc3ccccc3)C2=O)c(=O)n(-c2ccccc2)n1C (configuration not stated)	0	?	22µM
O=C(O)CC(C(=O)O)N1C(=O)/C(=C/c2ccc(-c3nc4ccccc4s3)o2)SC1=S (configuration not stated)	0	0	?
O=C(C1=C[C@@H](c2ccc(Br)cc2)C[C@@H](OCCCCO)O1)N1CCN(Cc2ccccc2)CC1	0	0	20µM
Cc1ccc(-c2nn(-c3ccccc3)cc2/C=N/NC(=O)c2ccncc2)o1	0[11.4 µM]	0	0
SMILES	AmpC inh no detg	AmpC inh detg	Sm TGR block
COc1ccc2[nH]c3c(NCCC4=CCCCC4)ncnc3c2c1	0	?	0
Cc1ccc(CNC(=O)CCC2CCCN(Cc3cccc4c3OCO4)C2)o1 (configuration not stated)	0	0	?
CC[n+]1ccc2cc(OC)c(OC)cc2c1Cc1ccc(OC)c(OC)c1	0	0	?
CCOC(=O)c1cc(-c2ccccc2C)n(CC2CC(c3ccc(OC)cc3)=NO2)n1 (configuration not stated)	0	-	-
COC(=O)Sc1nnc(-c2ccc(Br)cc2)o1	0	0	44.7µM
O=C(CNC(=S)N(Cc1ccccc1F)C1CCCCC1)NCC1CCCO1 (configuration not stated)	0	0	0
Cc1ccc(S(=O)(=O)Cc2ccc(C(=O)N3CCC(C)CC3)cc2)cc1	0	0	0
COc1ccc(/C=C2\SC(=S)N(C(Cc3ccccc3)C(=O)O)C2=O)cc1 (configuration not stated)	0	0	0
Cc1cccc2cc(-c3nc4ccc(C(=O)O)cc4[nH]3)c(=O)oc12	0	?	0
O=C1CCCN1CCC1CCN(C2CC(=O)N(Cc3ccc(N4CCCC4=O)cc3)C2=O)CC1 (configuration not stated)	0	0	18µM
O=C(C1=C[C@@H](c2ccc3c(c2)OCO3)C[C@@H](OCCCCO)O1)N1CCOCC1	0	0	45µM
Cc1c(NC(=O)Nc2c(Cl)cccc2Cl)c(=O)n(-c2ccccc2)n1C	0	0	0
CC(C)(C)NC(=O)CN1CCCN(C(=O)COc2ccc(Cl)c3ccccc23)CC1	0	0	0
COc1ccc(N2CCN(C(=O)CCS(=O)(=O)c3cc4c(cc3Cl)NC(=O)CO4)CC2)cc1	-	0	0
COc1cc(/C=N/NC(=O)c2cccnc2)ccc1OC(=O)c1ccc([N+](=O)[O-])cc1	0	0	0
O=C(NC1CCCCC1)c1cccnc1Sc1ccccc1	0	0	0
CS(=O)(=O)c1cccc(-c2nnc(NC(=O)C3=COCCO3)o2)c1	0	0	0
CCOc1ccc(CC(=O)N2CCN=C2SC)cc1	0	0	0
CCCOc1ccc(C2C(C(=O)c3ccco3)=C(O)C(=O)N2CCN2CCOCC2)cc1OC (configuration not stated)	0	0	39.8µM
COc1cc(NC(=O)CCNS(=O)(=O)c2ccc3c(c2)CCC(=O)N3)cc(OC)c1	0	?	0
O=C(Nc1nnc(C2CC2)s1)c1cc([N+](=O)[O-])ccc1N1CCCCC1	0	0	0
CCOc1ccccc1C(=O)Oc1c(S(=O)(=O)c2ccc(C)cc2)c(C)nn1-c1ccccc1	-	0	0
CCOC(=O)CN1CC23C=CC(O2)C(C(=O)Nc2ccc(C(C)=O)cc2)C3C1=O (configuration not stated)	1.12µM	?	0
COc1cccc(CCNS(=O)(=O)CCNC(=O)c2cccc(OC)c2)c1	0	0	0
Cn1cccc1C(=O)NC(=O)COC(=O)c1cc(S(=O)(=O)N2CCCCC2)ccc1Cl	0	0	0
SMILES	AmpC inh no detg	AmpC inh detg	Sm TGR block
O=C(Nc1cccc2ccccc12)N1CC=C(c2ccccc2)CC1	0	0	0
CCCCN(CC)CCCNC(=O)c1cc2c(=O)[nH]c3ccccc3c2s1	0	0	44.7µM
CCOC(=O)CNC(=O)CN1C(=O)CC(c2ccccc2)S(=O)(=O)c2ccccc21 (configuration not stated)	0	0	0
COc1cc([N+](=O)[O-])ccc1-c1ccc(C(=O)Nc2ccc(NC(C)=O)cc2)o1	0	0	20µM
COc1ccc(N(CCC(=O)O)S(=O)(=O)c2ccc(C)cc2C)cc1	0	0	0
Oc1c(CN2CCOCC2)cc(-c2ccccc2)cc1CN1CCOCC1	0	0	0
